This passage reports z-score and composite z-score results from PubChem BioAssay.

“And” between values parts separate entries of the source, which are not always exact repeats. Equal values may be shown once. The source made the active and inactive calls. Unless noted, how the calls were made is not given here.

Assay [1] in a line: resazurin metabolic signal in HepG2 cells – cell-based, resazurin fluorescence, 24 h, PK04 Diversity Set, profiling panel (AID 1172). As to conditions: HepG2 viability, higher = more signal.
Assay [2] is described as follows: budding yeast growth changes without added modifier – OD600, strain BY4716, 24 h, basal condition, primary screen (AID 1173). As to conditions: S. cerevisiae BY4716 growth, OD600, 24 h; higher = more signal, called active from +8 up or from −8 down.
Assay [3] in a line: viability profiling in MM1S myeloma cells – cell-based, resazurin fluorescence, basal, 24 h, PK04 Diversity Set, profiling panel (AID 1174). The settings on record: higher = more signal, called active from +8 up or from −8 down.
The target of assay [4] is Dihydroorotate dehydrogenase (quinone), mitochondrial (Plasmodium falciparum (isolate 3D7)) (UniProt Q08210). In words: inhibition of P. falciparum DHODH – biochemical, C-terminal His tag, absorbance 600 nm, primary screen (AID 1175).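 Further: recombinant parasite enzyme with a five histidine tag at its C terminus.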 As to conditions: PfDHODH enzyme, DCIP absorbance 600 nm; higher = more signal, called active from +8 up or from −8 down.
Chain of Dihydroorotate dehydrogenase (quinone), mitochondrial (Plasmodium falciparum (isolate 3D7)) (Q08210 whole entry, looked up): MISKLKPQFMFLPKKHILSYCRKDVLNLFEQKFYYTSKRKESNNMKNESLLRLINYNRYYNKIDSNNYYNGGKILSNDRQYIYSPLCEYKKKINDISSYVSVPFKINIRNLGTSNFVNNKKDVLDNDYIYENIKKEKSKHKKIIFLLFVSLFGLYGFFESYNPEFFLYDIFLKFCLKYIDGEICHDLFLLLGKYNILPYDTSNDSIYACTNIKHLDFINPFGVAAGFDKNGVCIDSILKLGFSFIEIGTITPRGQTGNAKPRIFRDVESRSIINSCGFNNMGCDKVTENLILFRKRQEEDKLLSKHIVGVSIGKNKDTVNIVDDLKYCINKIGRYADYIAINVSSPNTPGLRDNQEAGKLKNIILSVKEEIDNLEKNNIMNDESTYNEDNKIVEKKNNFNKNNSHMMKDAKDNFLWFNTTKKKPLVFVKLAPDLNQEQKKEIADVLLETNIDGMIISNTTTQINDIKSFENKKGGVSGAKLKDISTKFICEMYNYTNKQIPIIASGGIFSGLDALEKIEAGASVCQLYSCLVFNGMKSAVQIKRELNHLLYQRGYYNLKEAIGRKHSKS
A short description of assay [5]: inhibition of PAO1 biofilm formation – strain PAO1, LB-PBS medium, absorbance 600 nm, primary screen (AID 1176). As to conditions: P. aeruginosa PAO1 growth/biofilm, A600, 12 h; higher = more signal.
The nature of assay [6]: growth modulation of vineyard yeast isolate – strain RM11-1a, OD600, basal, 24 h, primary screen (AID 1177).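 Further: cultures grown under basal conditions with no added stressor.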 The settings on record: S. cerevisiae RM11-1a growth, OD600, 24 h; higher = more signal, called active from +8 up or from −8 down.
Assay [7] can be described thus: growth of efflux-deficient E. coli DRC39 – strain DRC39, OD650, 24 h, E. coli filamentation inducers, primary screen (AID 1178).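 Further: growth measured as culture turbidity by optical density at 650 nm.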 The settings on record: E. coli DRC39 acrAB, higher = more signal, called active from +8 up or from −8 down.
The nature of assay [8]: growth of efflux-deficient E. coli DRC39 – strain DRC39, OD650, 48 h, E. coli filamentation inducers, primary screen (AID 1179).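 Further: screen aims at cell division blockers that make cells filament.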 As to conditions: E. coli DRC39 delta-acrAB growth, higher = more signal, called active from +8 up or from −8 down.
A short description of assay [9]: viability profiling in RPMI8226 myeloma cells – cell-based, resazurin fluorescence, basal, 24 h, PK04 Diversity Set, profiling panel (AID 1180).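 Further: RPMI8826 multiple myeloma cell line at 5000 cells per well.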 As to conditions: higher = more signal.
The target in assay [10] is E3 ubiquitin-protein ligase XIAP (Homo sapiens) (UniProt P98170). In words: small molecules binding XIAP protein – biophysical, small-molecule microarray, fluorescence 635 nm, primary screen (AID 1181).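 Further: score merges 667 nm emission and signal to noise over triplicate slides.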 As to conditions: higher = more signal.
Chain of E3 ubiquitin-protein ligase XIAP (Homo sapiens) (P98170 whole entry, looked up, the tested form may be a part): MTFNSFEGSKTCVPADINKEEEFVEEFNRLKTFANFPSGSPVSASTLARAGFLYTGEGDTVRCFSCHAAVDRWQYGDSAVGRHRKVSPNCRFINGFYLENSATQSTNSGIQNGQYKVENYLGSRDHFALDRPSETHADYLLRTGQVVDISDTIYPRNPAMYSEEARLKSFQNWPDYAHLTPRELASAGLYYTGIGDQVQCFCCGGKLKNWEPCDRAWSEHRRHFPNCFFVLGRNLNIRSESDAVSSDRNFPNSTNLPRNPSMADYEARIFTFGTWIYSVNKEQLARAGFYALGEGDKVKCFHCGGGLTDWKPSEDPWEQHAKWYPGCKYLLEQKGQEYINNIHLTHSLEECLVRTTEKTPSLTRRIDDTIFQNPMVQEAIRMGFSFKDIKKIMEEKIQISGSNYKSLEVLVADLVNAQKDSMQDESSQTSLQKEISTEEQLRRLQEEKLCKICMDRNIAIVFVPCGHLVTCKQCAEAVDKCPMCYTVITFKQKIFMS
Assay [11] relates to XIP peptide (Xip251-270) binding. In words: XIP fragment 251-270 binding compounds – biochemical, small-molecule microarray, fluorescence 635/667 nm, 0.1 µg/mL protein, primary screen (AID 1182). The settings on record: fluorescent protein binding, 635 nm, higher = more signal, called active from +8 up or from −8 down.
For a further assay, the system named is XIP peptide (Xip251-270). Put plainly: compounds binding XIP fragment 251-270 – biochemical, small-molecule microarray, fluorescence 635/667 nm, 0.5 µg/mL protein, primary screen (AID 1183). As to conditions: fluorescence 635 nm, higher = more signal.
Assay [12] is described as follows: blood-stage malaria parasite viability loss – strain 3D7, DAPI fluorescence, 100 nL, primary screen (AID 1184).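 Further: parasites grown inside human red blood cells in medium with human serum.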 As to conditions: P. falciparum 3D7 growth, 3 d, higher = more signal.
Assay [13] has as its target Homeobox protein Hox-A13 (Mus musculus) (UniProt Q62424). In words: disruptors of Hoxa13 oligonucleotide interaction – biochemical, fluorescence polarization, labeled oligonucleotide, primary screen (AID 1185). The settings on record: Hoxa13:DNA binding, 15 min, higher = more signal, called active from +8 up or from −8 down.
Assay [14] in a line: blockers of DNA damage checkpoint Chk1 activation – imaging, HeLa, hydroxyurea, phospho-Chk1 antibody, percent positive cells, primary screen (AID 1186). As to conditions: hydroxyurea-induced phospho-Chk1 immunofluorescence imaging, higher = more signal.
Assay [15] in a line: blockers of DNA damage checkpoint Chk1 activation – imaging, HeLa, hydroxyurea, phospho-Chk1 nuclear intensity, primary screen (AID 1187). As to conditions: hydroxyurea-induced phospho-Chk1 immunofluorescence imaging, higher = more signal.

Chain of Homeobox protein Hox-A13 (Mus musculus) (Q62424 whole entry, looked up): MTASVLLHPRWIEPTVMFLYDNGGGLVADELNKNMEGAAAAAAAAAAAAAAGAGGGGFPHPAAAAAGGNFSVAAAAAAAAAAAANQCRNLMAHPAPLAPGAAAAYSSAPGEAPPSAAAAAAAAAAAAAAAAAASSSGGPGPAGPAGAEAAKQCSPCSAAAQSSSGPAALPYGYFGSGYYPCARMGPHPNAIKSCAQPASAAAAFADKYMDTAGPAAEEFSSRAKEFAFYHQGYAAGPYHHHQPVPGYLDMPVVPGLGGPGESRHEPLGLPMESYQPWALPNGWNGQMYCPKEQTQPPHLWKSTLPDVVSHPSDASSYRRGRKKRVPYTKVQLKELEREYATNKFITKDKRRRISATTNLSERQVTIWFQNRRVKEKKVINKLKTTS

`C=CCN(CCCC)C(=O)C1N(c2ccc(CCO)cc2)C(=O)C2C(C(=O)O)C3C=CC21O3` (stereo not given): the z-score in [1] was 0.533 and -0.912; in assay [2] it was -0.539 (inactive) and -0.275 (inactive); in assay [3] it was -0.217 (inactive) and -0.801 (inactive); in assay [5] it was 0.633 (inactive) and 0.276 (inactive); in assay [6], -0.639 (inactive) and 0.159 (inactive); in [7], 0.227 (inactive) and 0.473 (inactive). The z-score in assay [8] is -0.248 (inactive) and 0.25 (inactive); in assay [9] it was -0.0068 and 0.0215; in assay [12], 0.224 and -1.45; in assay [13], -1.03 (inactive) and -0.448 (inactive); in assay [14], 0.147 (inactive) and -0.608 (inactive); in [15], -0.173 (inactive) and -0.502 (inactive). For the same molecule, the composite z-score was -0.51 (inactive) and -1.02 (inactive) in [4]; -0.53 and 0.0871 in [10]; -1.72 (inactive) and -1.1 (inactive) in assay [11]; 0.261 and -0.728 in the assay on XIP peptide (Xip251-270).

With `C=C[C@@H](OC)[C@H](O)c1ccc(OC)c(O)c1`, the z-score was -0.246 and 0.49 in assay [1]; -1.28 (inactive) and -1.67 (inactive) in assay [2]; -0.72 (inactive) and 0.989 (inactive) in assay [3]; 0.152 (inactive) in assay [5]; 0.119 (inactive) and -1.5 (inactive) in [6]; -0.0985 (inactive) and 1.78 (inactive) in [7]. Moreover, the z-score in assay [8] was -0.489 (inactive) and 1.38 (inactive); in assay [9] it was -1.04 and 0.51; in assay [12] it was -0.151 and -0.337; in assay [13], -0.828 (inactive) and 0.853 (inactive); in assay [14], 0.719 (inactive) and -0.433 (inactive); in [15], -0.0654 (inactive) and 0.0937 (inactive). Also, the composite z-score in [4] was 0.229 (inactive) and -0.344 (inactive); in [10], -0.319 and -0.148; in [11], 0.263 (inactive) and -0.18 (inactive); in the assay with XIP peptide (Xip251-270) it was -0.531 and -1.37.

`C=C[C@H](OC)[C@@H](O)c1ccc(OCCO)cc1`: the z-score in assay [1] is -0.843 and 0.501; in assay [2], -0.43 (inactive) and -1.55 (inactive); in assay [3] it was -0.887 (inactive) and 0.51 (inactive); in assay [5] it was 0.0123 (inactive) and 1.37 (inactive); in assay [6], 0.952 (inactive) and -0.0987 (inactive); in [7], -0.258 (inactive) and 1.78 (inactive). Besides, the z-score in assay [8] was -0.366 (inactive) and 1.8 (inactive); in [9], -1.28 and 1.05; in [12] it was 0.0026 and 0.809; in assay [13], -0.791 (inactive) and -0.187 (inactive); in assay [14] it was 0.228 (inactive) and 0.524 (inactive); in [15], 0.0287 (inactive) and 0.865 (inactive). Further, the composite z-score in assay [4] was -0.0113 (inactive) and -0.134 (inactive); in [10], -0.206 and -0.352; in [11] it was 0.632 (inactive) and -0.235 (inactive); in the assay on XIP peptide (Xip251-270) it was -1.15 and -0.537.

Take `CCOC(=O)C[C@H]1[C@H](OC(=O)c2ccccc2-c2ccccc2)[C@@H](NC(=O)Cc2ccc(OC)cc2)c2cc(OCCCO)ccc2N1C(=O)c1ccc2ccccc2n1`: the z-score is 0.528 and 0.85 in assay [1]; -1.31 (inactive) and -0.5 (inactive) in assay [2]; 1.19 (inactive) and 0.644 (inactive) in [3]; 0.456 (inactive) in assay [5]; -0.484 (inactive) and -0.0944 (inactive) in assay [6]; 2.5 (inactive) and 0.544 (inactive) in assay [7]. In addition, the z-score in [8] is 1.25 (inactive) and 0.422 (inactive); in [9], -0.0946 and 0.108; in assay [12], -0.543 and -0.616; in [13], -1.67 (inactive) and -0.554 (inactive); in [14], -0.015 (inactive) and -0.308 (inactive); in [15], 0.0414 (inactive) and -0.162 (inactive). For the same molecule, the composite z-score in assay [4] is 0.34 (inactive) and 0.282 (inactive); in [10], -0.289 and 0.299; in [11], -0.432 (inactive) and 0.387 (inactive); with XIP peptide (Xip251-270), -0.398 and 0.0791.

`C=CCN(C(=O)C(c1cccs1)N(CCOCCO)C(=O)/C=C\C(=O)O)C(C)(C)C` (stereo not given): the z-score in [1] is -0.403 and -0.304; in assay [2] it was -0.655 (inactive) and -0.25 (inactive); in assay [3], -0.102 (inactive) and 0.0032 (inactive); in assay [5], -0.497 (inactive); in assay [6], 0.432 (inactive) and 0.467 (inactive); in assay [7] it was 1.15 (inactive) and 1.46 (inactive). The z-score is 1.61 (inactive) and 1.68 (inactive) in assay [8]; -0.0043 and -0.146 in [9]; 0.0905 and 0.921 in assay [12]; 0.175 (inactive) and -0.386 (inactive) in [13]; 0.0502 (inactive) and -0.289 (inactive) in assay [14]; -0.124 (inactive) and 0.0803 (inactive) in [15]. In addition, the composite z-score in assay [4] was -2.84 (inactive) and -0.333 (inactive); in [10], 0.0428 and 0.704; in [11] it was -0.344 (inactive) and 0.0156 (inactive); in the assay with XIP peptide (Xip251-270), -0.281 and -0.228.
